This is a sample that favours compounds with a hit; in the whole collection about 2.5% have one here.
Mcl-1 Bim block: inhibitors of Bim-Mcl-1 interaction, human | Q07820 | inhibition, % at 10 µM | Bead-based flow cytometry, Bim peptide-Mcl-1 binding | 190,000 compounds, 0.1% hits; in the data active = inhibition above about 40%;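 also: 0% = no compound tracer wells and 100% = peptide blocker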
Target sequence (Q07820 whole entry, looked up): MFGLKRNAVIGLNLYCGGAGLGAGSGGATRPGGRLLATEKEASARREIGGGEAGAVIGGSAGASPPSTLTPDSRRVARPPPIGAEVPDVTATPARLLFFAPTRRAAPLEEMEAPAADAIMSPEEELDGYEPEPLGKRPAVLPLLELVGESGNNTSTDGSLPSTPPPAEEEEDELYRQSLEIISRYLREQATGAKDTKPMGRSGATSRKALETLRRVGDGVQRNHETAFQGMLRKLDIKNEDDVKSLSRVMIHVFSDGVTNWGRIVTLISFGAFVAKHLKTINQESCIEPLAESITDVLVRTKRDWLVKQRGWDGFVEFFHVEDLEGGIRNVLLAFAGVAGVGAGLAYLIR
Mcl1-Bid inh: Mcl-1/Bid interaction inhibition; inhibition, % at 21.7 µM; TR-FRET Mcl-1/Bid-Dy647 peptide binding, 1536-well; 220,000 compounds, 0.97% hits;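 active = compounds that cut the binding signal by more than half at the single screening dose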;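 also: His-tagged Mcl-1 with europium anti-His antibody binding Bid BH3 peptide; 0% = Mcl-1 plus peptide wells and 100% = peptide-only wells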
MCL1 BIM primary: disrupts human MCL1 binding to BIM-BH3 peptide; Q07820; GST-MCL1 / FITC-Bim-BH3 fluorescence polarization; inhibition, % at 10.9 µM; 320,000 compounds, 0.68% hits; AID 2057;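 active = inhibition above the mean inhibition of all tested compounds plus 3 SD, set per campaign, cut at about 40% in these data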;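 also: 0% = DMSO wells and 100% = unlabeled Bim-BH3 peptide control; higher means more loss of mP so more displacement of Bim peptide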
14-3-3 Bad inh: disrupts binding of bovine 14-3-3 zeta to phospho-Bad peptide; P63103; TR-FRET 14-3-3zeta/Dy647-pBad peptide displacement, 1 h; inhibition, % at 21.7 µM; 220,000 compounds, 0.71% hits;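 active = inhibition above about 70%, limit read from the data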;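 also: 0% = full 14-3-3 plus peptide FRET controls and 100% = background without 14-3-3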
Mcl1-Noxa inh: Mcl-1/Noxa interaction inhibition; Q07820; TR-FRET Mcl-1/Noxa peptide binding, 2 h; inhibition, % at 21.7 µM; 220,000 compounds, 1.5% hits; AID 1022;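 active = compounds that cut the protein-peptide binding signal by more than 50% relative to plate controls in a single-dose test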;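 also: His-tagged Mcl-1 with rhodamine Noxa BH3 peptide and terbium anti-His antibody; 0% = Mcl-1 plus Noxa peptide wells and 100% = peptide-only wells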
BCLXL inh confirm: counter-screen for MCL1 inhibitors: confirmation of human Bcl-xL inhibitors; shares compounds with MCL1 BIM primary; GST-Bcl-xL / FITC-Bim BH3 peptide FP binding; inhibition, % at 10.9 µM; 1,700 compounds, 54% hits; AID 2166;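 active = inhibition above a cutoff equal to the mean inhibition of all tested compounds plus 3 SD, cut at about 30% in these data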;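 also: 0% = DMSO wells and 100% = unlabeled Bim BH3 control peptide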
Target sequence (Q07817 whole entry, looked up): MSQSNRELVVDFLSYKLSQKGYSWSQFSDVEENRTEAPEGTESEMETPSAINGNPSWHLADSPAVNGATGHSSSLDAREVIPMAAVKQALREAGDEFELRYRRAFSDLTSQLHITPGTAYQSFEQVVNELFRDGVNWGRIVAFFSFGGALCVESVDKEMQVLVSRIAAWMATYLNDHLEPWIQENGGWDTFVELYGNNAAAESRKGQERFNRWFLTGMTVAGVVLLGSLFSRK
MCL1 BIM confirm: confirmation of human MCL1 and BIM-BH3 interaction inhibitors; shares compounds with MCL1 BIM primary; GST-MCL1 / FITC-Bim-BH3 fluorescence polarization; inhibition, % at 10.9 µM; 1,700 compounds, 61% hits; AID 2168;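 active = inhibition above the average of all tested compounds plus 3 SD, cut at about 40% in these data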;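 also: 0% = DMSO wells and 100% = unlabeled Bim-BH3 control peptide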
The depositor's hits bear a star; x = no result shown; + = active, no number; [ ] = another dose, or the depositor's remark.

SMILES	Mcl-1 Bim block	Mcl1-Bid inh	MCL1 BIM primary	14-3-3 Bad inh	Mcl1-Noxa inh	BCLXL inh confirm	MCL1 BIM confirm
O=C(NCCC1=CCCCC1)C(=O)NCc1ccncc1	2.0	-18.7	68.3*	-6.1	10.0	9.0	-0.9
C=CCn1c(=O)/c(=C/c2cc(OC)c(OC)c(OC)c2)s/c1=C(/C#N)c1nc2ccccc2n1C	-1.0	-6.8	123.4*	3.0	19.1	144.6*	169.2*
NC(CO)C(=O)NNCc1ccc(O)c(O)c1O (configuration not stated)	0.0	5.7	71.8*	50.1	101.4*	36.7*	60.7*
CCC(C)[C@H](NC(=O)C1CC(=O)N(c2ccc3c(c2)OCO3)C1)C(=O)NC1CCCCC1 (some centres not stated)	x	x	59.6*	x	x	59.6*	77.7*
CCCCCCN(C(=O)CCCCCN1C(=O)NC(c2ccc(-c3ccccc3)cc2)C(C(=O)OCc2ccccc2)=C1C)C(C(=O)NCCCC)C1CCCCC1 (configuration not stated)	x	-36.1	x	-4.8	14.9	x	x
Clc1ccc(-c2nn3c(C4COc5ccccc5O4)nnc3s2)cc1 (configuration not stated)	-6.0	-7.3	10.3	-16.4	-24.8	x	x
Cc1c(O)c2c3c(cccc3c1O)C(=O)N(c1ccccc1)C2=O	-3.0	-5.7	97.9*	-7.9	-8.9	92.3*	105.3*
N=C1/C(=C\c2coc3ccccc3c2=O)C(=O)N=C2SC=CN12	x	-78.6	60.2*	3.1	5.5	60.6*	70.0*
CCN(CC)C(=O)CSc1nnc2nnc3cc(Cl)ccc3n12	x	5.0	88.0*	0.9	3.6	65.0*	79.3*
CN(C(=O)c1ccc2c(c1)OCO2)C1(C)CCS(=O)(=O)C1 (configuration not stated)	x	x	6.6	x	x	x	x
Cc1cccc(N2C(=O)c3cccc4c(N(C)CCO)ccc(c34)C2=O)c1	-1.0	-5.5	+	-6.8	-86.2	168.8*	+
Cc1ccc(C=C2C(=O)c3ccccc3C2=O)o1	-4.0	4.4	3.9	-0.6	22.9	x	x
S=C(Nc1ccc2nc(-c3ccccn3)c(-c3ccccn3)nc2c1)N1CCOCC1	2.0	-53.0	86.6*	-8.0	13.6	31.0*	36.9
CC(=O)N1C(C)(C)CC(=NOC(=O)c2ccc(C)cc2)CC1(C)C	2.0	-13.5	1.4	-4.5	0.2	x	x
O=C(NCc1nc2ccccc2[nH]1)C1=C[C@H](c2ccc(Br)cc2)C[C@H](OCc2ccc(CO)cc2)O1	0.0	-5.9	-12.0	1.0	-25.6	x	x
O=C1NC2(CCCCCC2)C(=O)N1Cc1ccccc1	x	x	-2.5	x	x	x	x
CS(=O)(=O)N1CCN(c2ncnc3c2cnn3-c2ccccc2)CC1	1.0	-12.9	-0.9	-13.4	3.2	x	x
O=C(OCC(=O)N1CCOCC1)c1ccc(Cl)nc1	0.0	-13.4	-3.5	-7.2	17.9	x	x
CCCOc1ccc(-c2nn(-c3ccccc3)cc2/C=C2\SC(N)=NC2=O)cc1	-3.0	-7.9	0.7	-1.5	-28.6	x	x
O=[N+]([O-])c1c(NCCCO)cc(SCc2ccco2)c2nonc12	-6.0	-82.2	59.3*	8.6	11.2	13.9	12.3
COc1ccc(/C=C2\CCc3c2nc2ccccc2c3C(=O)O)cc1OC	x	-15.9	85.6*	0.8	16.2	17.5	12.1
COc1cc(/C=N/NC(=O)c2sc(N)c(C#N)c2C)ccc1O	-2.0	-23.6	-47.0	7.2	-10.9	x	x
COc1ccc(/C=N/NC(=O)c2nn(-c3ccc(C)c(C)c3)c(=O)c3ccccc23)cc1	-3.0	4.6	1.4	-2.9	5.1	x	x
Cc1cccc2nc3ccccc3cc12	x	x	5.2	x	x	x	x
N#Cc1ccsc1NC(=O)CN1CCOCC1	x	-18.9	7.7	0.1	-1.1	x	x
SMILES	Mcl-1 Bim block	Mcl1-Bid inh	MCL1 BIM primary	14-3-3 Bad inh	Mcl1-Noxa inh	BCLXL inh confirm	MCL1 BIM confirm
CC(=O)Nc1ccc(-c2csc(NC(=O)C3CCN(S(=O)(=O)c4cccs4)CC3)n2)cc1	-4.0	-28.3	-4.6	-10.1	22.4	x	x
Clc1ccc(NCc2cccnc2)cc1	x	x	-2.9	x	x	x	x
c1ccc(N2CCN(c3nc4ccccc4n4nnnc34)CC2)cc1	0.0	-47.5	58.5*	2.3	8.3	37.5*	37.8
COc1ccc(N2C(=O)[C@@H]3[C@H](C2=O)[C@H]2c4ccccc4C=CN2[C@@H]3C(=O)Nc2ccccc2)cc1	-6.0	-6.7	-49.9	-18.2	30.3	x	x
N#CC12C(N)=NC3(OCCO3)C1(C#N)C1=C(CCC1)NC2c1ccccc1 (configuration not stated)	-1.0	-31.9	64.2*	-7.4	5.1	18.2	24.3
CC(=O)N1CC=C2C(C#N)=C(N)C(C#N)(C#N)C(C)C2C1 (configuration not stated)	-3.0	-14.8	22.6	-3.1	6.3	x	x
CC(C)CCNc1c(-c2cccs2)nc2ccccn12	0.0	-49.0	67.7*	-19.0	18.4	46.0*	69.0*
Nc1c(NCc2ccccc2)c(=O)[nH]c(=O)n1Cc1ccccc1	-6.0	-55.0	88.0*	-8.0	11.2	8.0	14.9
Cc1ccc(C)c(NC(=O)CN(C)C(=O)c2cccc(-n3cccc3)c2)c1	x	x	45.8*	x	x	9.6	64.0*
COc1ccc2[nH]c(C)c(CCN(Cc3cccs3)C(=S)Nc3cccc(F)c3)c2c1	1.0	-40.4	62.7*	2.1	2.0	21.7	21.3
Cc1cc(C)nc(/N=C(\N)Nc2ccc(SC(F)F)cc2)n1	x	-0.3	-6.7	-3.5	-18.6	x	x
Cc1ccc(CNC(=O)/C=C/c2ccc(Br)o2)cc1	-10.0	-2.1	-2.9	-1.7	37.5	x	x
O=C(N/N=C/c1ccc(O)c(O)c1O)/C(=C/c1ccc([N+](=O)[O-])cc1)NC(=O)c1ccccc1	5.0	-100.8	40.9*	1.9	87.3*	32.6*	63.0*
CC1CCN(CCC(=O)Nc2ccc(Cl)cc2)CC1	-2.0	-34.9	2.8	0.0	10.8	x	x
Cc1noc(C)c1COC(=O)c1ccc(-c2nc3ccccc3s2)s1	3.0	-0.1	11.4	4.0	-4.4	x	x
CN1CC=C2C(C#N)=C(N)C(C#N)(C#N)[C@H](c3ccoc3)[C@H]2C1	2.0	-68.9	175.3*	11.2	0.6	110.9*	+
CC(C)c1nccn1CCC(=O)O	-2.0	-14.7	4.5	-8.7	1.4	x	x
CC(=O)N1CCN(S(=O)(=O)c2cccc(C(=O)OCC(=O)N(CCC#N)c3ccc(F)cc3)c2)CC1	x	x	0.5	x	x	x	x
Cc1nnc(C)c2c(C)n(-c3ccccc3N)c(C)c12	0.0	-61.3	94.0*	-14.0	5.0	13.5	14.4
CCOc1ccccc1NC(=O)[C@@H](NC(=O)c1cccc(S(=O)(=O)N2CCOCC2)c1)C(C)C	0.0	-20.9	0.5	-0.7	8.8	x	x
Cc1ccc(C2C(C(=O)c3ccco3)=C(O)C(=O)N2c2nnc(C)s2)cc1 (configuration not stated)	-3.0	-57.5	24.9	69.6	6.3	x	x

Screening data deposited in PubChem by several laboratories.
